# Sampled rows, rich in hits. Any-hit rate of the full collection: about 19%.
# TDP1 cell CPT: qHTS for Inhibitors of human tyrosyl-DNA phosphodiesterase 1 (TDP1): qHTS in cells in presence of CPT | AID 686979, 2013 | chicken DT40 Tdp1-/-;hTDP1 cells + 20 nM CPT, ATP luminescence, 48 h | Potency, µM (doses to about 46.2 µM), without a hit: at the highest dose activity change, negative = growth inhibition, hits mostly inhibitors | 12% of 420,000 active; further: potency means the concentration at half of the fitted maximal effect; on the % scale 0 is the no-effect control and ±100 the full control effect; nearly all actives have a fitted effect of over 55% in size
#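 Chicken DT40 Tdp1-/- cells stably complemented with human TDP1 were seeded at 400 cells/well in medium containing 20 nM camptothecin, exposed to pin-transferred compounds, and grown at 37 °C for at least 48 hr. Viability was read as ATP luminescence.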
# MCF10A rereplic: A quantitative high throughput screen for small molecules that induce DNA re-replication in MCF 10a normal breast cells | MCF 10A DNA re-replication, Hoechst nuclear intensity, 48 h | Potency, µM (titrated, usually from 46.1 µM), inactives show top-dose activity, positive = re-replication, most hits filed as activators | 2.9% of 350,000 active | AID 624296, 2012; further: potency means the concentration at half of the fitted maximal effect; % of control where 0% means no effect; nearly all actives have a fitted effect of over 50% in size
# BCR signal inh: qHTS Assay to Find Inhibitors of Chronic Active B-Cell Receptor Signaling; AID 493014, 2011; ABC-DLBCL IkBa-CBG/CBR reporter, luminescence ratio, 4 h; Potency, µM (series often up to 46.1 µM), inactives show top-dose activity change, negative = inhibition, usual class: inhibitors; 0.05% of 340,000 active; active means well fitted inhibition curve with a large enough effect in the signal ratio, with a control signal flat, not every such curve was filed as active; inconclusive means small, poorly fitted or top-dose-only effect, or effect the other way, or a change in a side signal; the % refers to the signal ratio;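 further: potency means the concentration at half of the fitted maximal effect; plate controls were basal doxycycline-induced cells for no effect and cells given 10 µM MG132 for full effect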
#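 Doxycycline induced both beetle luciferases in TMD8 lymphoma cells; IKK-driven degradation limits the IkappaBalpha-fused green signal, while red luminescence normalises for cell number and nonspecific effects. Compounds tested up to 46 uM, 4 hrs.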
# TDP1 cell noCPT: qHTS for Inhibitors of human tyrosyl-DNA phosphodiesterase 1 (TDP1): qHTS in cells in absence of CPT; Potency, µM (highest dose often 46.2 µM), inactives show top-dose activity change, negative = growth inhibition, usual class: inhibitors; DT40 Tdp1-/- hTDP1 cells, no CPT, ATP luminescence, 48 h; 15% of 420,000 active; further: potency means the concentration at half of the fitted maximal effect; on the % scale 0 is the no-effect control and ±100 the full control effect; nearly all actives have a fitted effect of over 55% in size
#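 Camptothecin absent (DMSO only). Human TDP1-complemented DT40 knockout cells, 400 cells/well, 37 °C for minimum 48 hr; ATP measured via CellTiter-Glo, 30 min dark incubation, luminescence.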
# IL-1B inflam inh: qHTS for Inhibitors of Inflammasome Signaling: IL-1-beta AlphaLISA Primary Screen; THP-1 LPS/ATP IL-1B secretion, AlphaLISA, 16 h; hits give low values; activity change, % at 57.5 µM; 4.7% of 360,000 active; AID 743279, 2014; in the data active means activity change below about -50%; inconclusive means mostly about -30% to -49%; further: on the % scale 0 is the no-effect control and ±100 the full control effect
#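 THP-1 cells pretreated 1 hr with compounds (up to 57.5 uM final), then stimulated with LPS (250 ng/mL final) plus ATP (1.25 mM final); secreted IL-1B measured by AlphaLISA after 16 hr, decreased signal indicating inhibition.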
# SW480 rereplic: A quantitative high throughput screen for small molecules that induce DNA re-replication in SW480 colon adenocarcinoma cells; SW480 DNA re-replication, Hoechst DNA content imaging, 48 h; Potency, µM (titrated, usually from 46.1 µM), for the others: at the highest dose re-replication activation, usual class: activators; 1.8% of 340,000 active; further: potency means the concentration at half of the fitted maximal effect; % of control where 0% means no effect; nearly all actives have a fitted effect of over 55% in size
#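 250 cells/well; 23 nL cpd via pin tool; 48 hr, 37 C, 5% CO2; Hoechst 40 min; imager read of total nuclear intensity, ex 405/em 500-530 nm.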
# * hit, by the source's call; ? = inconclusive; nt = no result shown. Unless noted, the call rests on the fitted dose curve; in most records, active means well fitted curve in the direction sought with a large enough effect; inconclusive means small, poorly fitted or top-dose-only effect, or another doubt; inactive means no such curve, though single readings can be large; an effect the other way counts as inactive or inconclusive.
SMILES,TDP1 cell CPT,MCF10A rereplic,BCR signal inh,TDP1 cell noCPT,IL-1B inflam inh,SW480 rereplic
O=C(/C=C/c1ccco1)Nc1cccnc1,5.3%,-11.9%,?,10.8%,-15.3,-16.9%
CCC(=O)N1CCc2cc(S(=O)(=O)NC(Cc3ccccc3)C(=O)Nc3ccc(C)cc3)ccc21 (configuration not stated),16.4µM*,nt,nt,?,nt,nt
COc1ccc(-c2nnc3ccc(SC(C)C)nn23)cc1OC,10µM*,nt,nt,12.6µM*,nt,nt
O=C1OCC/C1=C\OCCCO/C=C1\CCOC1=O,7.3%,-0.1%,2.2%,-6.5%,16.9,-3.7%
CCC(Sc1nc2n[nH]c(C)c2c(=N)n1-c1cccc(Cl)c1)C(=O)NCCOC (configuration not stated),23.1µM*,4.8%,?,13µM*,-27.4,3.8%
Cc1nn(-c2ccccc2)c(Oc2ccccc2)c1C=O,16.4µM*,?,0.2%,13µM*,?,13.8%
O=C(N/N=C1\C(=O)c2cccc3cccc1c23)c1ccc(O)cc1,?,10.1%,?,?,-24.5,-2.8%
Cn1nc(-c2ccc(OCC(=O)Nc3cccnc3)cc2)c2ccccc2c1=O,?,?,-16.6%,?,?,-9.3%
O=C(Nc1ccc(N2CCN(C(=O)c3cccs3)CC2)cc1)c1ccc(F)cc1,-25.3%,0.2%,0.2%,23.1µM*,nt,-11.2%
Cn1c(=O)c(CCc2ccccc2)nc2cnc(OCc3ccccc3)nc21,11.6%,nt,nt,-7.1%,nt,nt
c1ccc(CSc2ncnc3sccc23)cc1,3.1%,-3.0%,-1.3%,10.7%,0.0,-1.7%
Cc1cc(NC(=O)c2ccc(Cl)cc2Cl)n(-c2ccccc2)n1,-50.1%,-4.5%,1.1%,-44.3%,12.4,-39.0%
CN(C(=O)CSc1nc2scc(-c3ccccc3)c2c(=O)[nH]1)c1ccccc1,?,?,?,?,-2.5,-31.3%
CC1(C(=O)Nc2ccc(Cl)c(Cl)c2)CCN1C(=O)Cc1ccc(-c2ccccc2)cc1 (configuration not stated),14.6µM*,nt,nt,18.4µM*,6.0,nt
COc1ccccc1N1CCN(C(=O)C2CCN(S(=O)(=O)c3ccccc3F)CC2)CC1,?,0.3%,2.8%,23.1µM*,3.5,-10.0%
COc1cc2c(cc1OC)C1(O)C(=O)c3ccc(O)c(C(=O)O)c3OC1CO2 (configuration not stated),?,nt,nt,-8.6%,nt,nt
CCN(CC)S(=O)(=O)c1ccc(O)c(C(=O)OCC(=O)N2CCCc3ccccc32)c1,-10.5%,nt,nt,-2.0%,11.6,nt
Cc1nn(-c2ccccc2)c(C)c1-c1cc(C(=O)N/N=C/c2cccnc2)[nH]n1,nt,nt,-1.0%,nt,nt,nt
CCc1ccc(Nc2ccc(C(N)=O)cc2[N+](=O)[O-])cc1,?,1.9%,?,23.1µM*,-11.8,?
NS(=O)(=O)c1ccc(N2N=C(c3ccccc3)CC2c2ccc(Br)cc2)cc1 (configuration not stated),?,nt,nt,?,-24.8,nt
CN(C)c1ccc(C(=O)n2nnc3ccccc32)cc1,23.1µM*,7.2%,-2.3%,?,nt,-2.6%
CCOC(=O)C1(C)CCN1C(=O)c1cccc2ccccc12 (configuration not stated),?,nt,nt,?,9.9,nt
COc1cccc(CN(C)Cc2cc(=O)oc3c(C)c(C)ccc23)c1,13µM*,13.3%,?,?,13.9,-9.9%
Cc1ccc(C(O)c2ncc(-c3ccc(Cl)cc3)[nH]2)cc1 (configuration not stated),?,nt,nt,?,-14.0,nt
O=C1/C(=C\c2ccc(O)c(O)c2)SC(=S)N1Cc1ccccc1,20.6µM*,11.8%,10.3%,18.4µM*,-87.4*,?
SMILES,TDP1 cell CPT,MCF10A rereplic,BCR signal inh,TDP1 cell noCPT,IL-1B inflam inh,SW480 rereplic
COC(=O)c1[nH]c2ccccc2c1CN1CCOCC1,-2.5%,-4.9%,-8.1%,4.3%,-4.5,-3.6%
O=C(CCC1N=C2c3ccccc3N=C(SCc3ccc(Cl)cc3)N2C1=O)N1CCN(c2ccccc2)CC1 (configuration not stated),16.4µM*,nt,nt,20.6µM*,nt,nt
CC(OC(=O)CCN=C1NS(=O)(=O)c2ccccc21)C(=O)Nc1ccc(F)c(F)c1F (configuration not stated),-1.4%,-4.8%,0.6%,11.1%,0.4,19.8%
O=C(CN1C(=O)NC2(CCCC2)C1=O)NCc1ccc(Cl)cc1,1.0%,-6.4%,-2.8%,2.5%,-51.4*,-12.8%
COc1ccc(CCNC(=O)c2cnc3ccc(C)cn3c2=O)cc1,?,nt,nt,-26.2%,nt,nt
COc1ccc(C(=O)Nc2nnc(S(=O)(=O)N(C)Cc3ccccc3)s2)cc1,5.4%,7.7%,0.9%,-11.5%,11.9,?
Cc1ccccc1S(=O)(=O)Oc1cccc2c(O)cccc12,-11.8%,?,-8.9%,-4.1%,15.9,-18.4%
O=C(Nc1ccccc1)Nc1nc(-c2ccc(F)cc2)cs1,4.11µM*,5.4%,?,4.11µM*,-7.3,2.1%
CCCCNC(=O)C1(C)CCCCCN1Cc1cccc2c(OC)cc(C(=O)OCC)cc12 (configuration not stated),?,nt,nt,13µM*,-17.0,nt
Cc1ccc(S(=O)(=O)NCCCCCCNS(=O)(=O)c2ccc(C)cc2)cc1,?,nt,nt,23.1µM*,-28.5,nt
O=[N+]([O-])c1ccc(N2CCOCC2)cc1NC(c1ccccc1)c1ccccc1,16.4µM*,14.5%,-0.1%,?,-9.3,1.1%

# Screening data: PubChem, National Center for Advancing Translational Sciences (NCATS)
